Source: PubChem (The Scripps Research Institute Molecular Screening Center)
PG9 binder – small molecules binding HIV-1 gp120 antibody PG9; TR-FRET gp120-PG9 antibody binding; inhibition, % at 6.7 µM; 0.43% of 360,000 active; in the data active = inhibition above about 8.5%
MsrA inh – bovine MsrA inhibition; purified bovine MsrA, absorbance read-out; inhibition, % at 15.5 µM; 0.75% of 360,000 active; in the data active = inhibition above about 4.5%
sPLA2-III inh – Blocks human group III sPLA2 activity. Q9NZ20. QFRET BODIPY PC-A2 liposome hydrolysis, fluorescence. inhibition, % at 12.2 µM. 0.56% of 370,000 active;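 active = inhibition above mean plus 3 SD of compounds lying within the high and low control bounds, cut at about 19% in these data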
Target sequence (Q9NZ20 whole entry, looked up): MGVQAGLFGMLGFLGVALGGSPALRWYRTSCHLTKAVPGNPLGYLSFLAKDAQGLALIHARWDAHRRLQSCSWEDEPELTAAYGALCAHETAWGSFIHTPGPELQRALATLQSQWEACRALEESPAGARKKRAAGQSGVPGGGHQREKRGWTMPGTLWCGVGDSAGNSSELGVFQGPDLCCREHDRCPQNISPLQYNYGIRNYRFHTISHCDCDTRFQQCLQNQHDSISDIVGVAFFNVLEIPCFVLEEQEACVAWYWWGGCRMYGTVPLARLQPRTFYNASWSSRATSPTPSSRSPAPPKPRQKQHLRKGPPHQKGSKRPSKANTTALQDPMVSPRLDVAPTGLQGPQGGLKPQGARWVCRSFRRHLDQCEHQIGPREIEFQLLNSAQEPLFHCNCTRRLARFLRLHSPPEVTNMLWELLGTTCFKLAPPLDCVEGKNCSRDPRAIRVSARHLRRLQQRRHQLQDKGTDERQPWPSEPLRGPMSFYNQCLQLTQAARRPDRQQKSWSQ
rCAG binder – binds r(CAG) RNA repeats; r(CAG) RNA repeat, TO-PRO-1 dye displacement fluorescence; 1.3% of 370,000 active; inhibition, % at 3 µM;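 active = inhibition above the plate cutoff, the mean of all test compounds on that plate plus 3 SD, cut at about 35% in these data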;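 note: higher means more dye released from RNA so lower well fluorescence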
bovine MsrA act – bovine methionine sulfoxide reductase A activation. purified bovine MsrA, absorbance read-out. activation, % at 10.6 µM. 0.3% of 360,000 active; in the data active = activation above about 7.5%
PG9 binder conf – confirmation of small molecules binding HIV-1 gp120 antibody PG9 | TR-FRET PG9 antibody binding, biochemical | shares compounds with PG9 binder | 90% of 1,500 active | inhibition, % at 6.7 µM; in the data active = inhibition above about 9%
PGV04 Ab binding – binds control antibody PGV04 in PG9 binder counter-screen. 95% of 1,500 active. TR-FRET PGV04 antibody-gp120 binding, biochemical. inhibition, % at 6.7 µM. shares compounds with PG9 binder; in the data active = inhibition above about 9.5%
PG9 bind DR – PG9 antibody binding, dose response; shares compounds with PG9 binder; 95 tested, under 10 active; AID 651848; IC50, µM; TR-FRET PG9 antibody-gp120 binding inhibition; in the data active = IC50 below about 10 µM
PGV04 DR counter – counter-screen for PG9 binders: binding to control antibody PGV04 | 20% of 95 active | IC50, µM | shares compounds with PG9 binder | TR-FRET binding to control antibody PGV04
PG126 DR counter – binds control antibody PG126 in PG9 counter-screen | 20% of 95 active | shares compounds with PG9 binder | TR-FRET binding to antibody PG126, counterscreen | IC50, µM
A number is an active result. This is a sample that favours compounds with a hit; in the whole collection about 3.2% have one here. Cut-off read from the data, not from the text of the source, unless noted: active = IC50 below about 9 µM; inactive = the rest.

What do the screens show for `COC(=O)C/C=C/[C@@H](C)[C@H](NC(=O)OCC(Cl)(Cl)Cl)c1ccc(-c2ccccc2)cc1`?
sPLA2-III inh: inactive; rCAG binder: inactive

Results for Cc1cc(-c2ccc(Cl)cc2)c(C#N)c(N)n1 ?
PG9 binder: 55.0; MsrA inh: inactive; sPLA2-III inh: inactive; rCAG binder: inactive; bovine MsrA act: inactive; PG9 binder conf: 64.5; PGV04 Ab binding: 79.5

What do the screens show for `C[C@H]1O[C@@H](n2cc(F)c(=O)[nH]c2=O)[C@H](O)[C@@H]1O`?
PG9 binder: inactive; MsrA inh: inactive; sPLA2-III inh: inactive; rCAG binder: inactive; bovine MsrA act: inactive

What do the screens show for `Cc1cc(NC(=O)CSc2cc(C)c3ccccc3n2)no1`?
PG9 binder: 13.2; MsrA inh: inactive; sPLA2-III inh: inactive; rCAG binder: inactive; bovine MsrA act: inactive; PG9 binder conf: 15.9; PGV04 Ab binding: 42.2

How did CC1(C)Oc2ccc3ccc(=O)oc3c2C(N2CCCCC2)C1O (centres undefined) do in these assays?
PG9 binder: 11.2; MsrA inh: inactive; sPLA2-III inh: inactive; rCAG binder: inactive; bovine MsrA act: inactive; PG9 binder conf: inactive; PGV04 Ab binding: 9.2

Results for COc1cc2[nH]c(=S)n(NC(=O)c3ccccc3)c(=O)c2cc1OC ?
PG9 binder: 15.8; MsrA inh: inactive; sPLA2-III inh: inactive; rCAG binder: inactive; bovine MsrA act: inactive; PG9 binder conf: 17.9; PGV04 Ab binding: 15.8; PG9 bind DR: inactive; PGV04 DR counter: inactive; PG126 DR counter: inactive

What do the screens show for `O=C(O)c1ccccc1Nc1ccc([N+](=O)[O-])cc1C(=O)O`?
PG9 binder: inactive; MsrA inh: inactive; sPLA2-III inh: inactive; rCAG binder: inactive; bovine MsrA act: inactive

What do the screens show for `Cc1cccc(-c2nsc(SCC(=O)Nc3nccs3)n2)c1`?
PG9 binder: 10; MsrA inh: inactive; sPLA2-III inh: inactive; rCAG binder: inactive; bovine MsrA act: inactive; PG9 binder conf: 9.2; PGV04 Ab binding: 12

What do the screens show for `O=C(Nc1ccc(Cl)c(Cl)c1)C1CCCN1S(=O)(=O)c1cccc2cccnc12` (centres undefined)?
sPLA2-III inh: inactive; rCAG binder: inactive

What do the screens show for `O=c1[nH]c2ccccc2cc1CN(c1ccccc1)S(=O)(=O)c1ccccc1`?
PG9 binder: 18.2; MsrA inh: inactive; sPLA2-III inh: inactive; rCAG binder: inactive; bovine MsrA act: inactive; PG9 binder conf: 25.0; PGV04 Ab binding: 26.7

How did COc1ccccc1N1CCN(C(=O)c2cc3c(C)nn(-c4ccccc4)c3s2)CC1 do in these assays?
sPLA2-III inh: inactive; rCAG binder: inactive

What do the screens show for `Cc1cc(S(=O)(=O)Nc2c(C(=O)O)[nH]c3ccccc23)ccc1F`?
PG9 binder: inactive; MsrA inh: inactive; sPLA2-III inh: inactive; rCAG binder: inactive; bovine MsrA act: inactive

How did Cc1cc2ccccc2n1CCNC(=O)C1CCCCC1 do in these assays?
PG9 binder: 11; MsrA inh: inactive; sPLA2-III inh: inactive; rCAG binder: inactive; bovine MsrA act: inactive; PG9 binder conf: inactive; PGV04 Ab binding: inactive; PG9 bind DR: inactive; PGV04 DR counter: inactive; PG126 DR counter: inactive

What do the screens show for `Cc1nnc(SCC(=O)Nc2ncc(Cl)cc2Cl)n1Cc1ccccc1`?
PG9 binder: inactive; MsrA inh: inactive; sPLA2-III inh: inactive; rCAG binder: inactive; bovine MsrA act: inactive

Results for CCCC(=O)Nc1ccc(C(=O)Nc2ccc([N+](=O)[O-])cc2OC)cc1 ?
PG9 binder: 10.2; MsrA inh: inactive; sPLA2-III inh: inactive; rCAG binder: inactive; bovine MsrA act: inactive; PG9 binder conf: 9.5; PGV04 Ab binding: 16.7

How did Cc1ccc(C)c(S(=O)(=O)Nc2ccc3cn[nH]c3c2)c1 do in these assays?
PG9 binder: inactive; MsrA inh: inactive; sPLA2-III inh: inactive; rCAG binder: inactive; bovine MsrA act: inactive

Results for Cc1cc(C)c(NC(=O)COC(=O)c2cccc3c2C(=O)c2ccccc2C3=O)c(C)c1 ?
PG9 binder: inactive; MsrA inh: inactive; sPLA2-III inh: inactive; rCAG binder: inactive; bovine MsrA act: inactive

How did O=C(CN1CCc2onc(-c3ccc(-n4cc(COc5ccc([N+](=O)[O-])cc5)nn4)cc3)c2C1=O)N1CCOCC1 do in these assays?
sPLA2-III inh: inactive; rCAG binder: inactive

Results for CC(C)C[C@H]1COc2cccc(F)c2S(=O)(=O)N1Cc1cn(Cc2ccc(C(F)(F)F)cc2)nn1 ?
sPLA2-III inh: inactive; rCAG binder: inactive

Results for Cc1cc(NC(=O)CSc2nc(C(C)(C)C)nc3ccccc23)no1 ?
PG9 binder: 36.4; MsrA inh: inactive; sPLA2-III inh: inactive; rCAG binder: inactive; bovine MsrA act: inactive; PG9 binder conf: 43.6; PGV04 Ab binding: 54.7

How did CC(C)(C)c1nc(SCC(=O)NC2CCCC2)c2ccccc2n1 do in these assays?
PG9 binder: 9.9; MsrA inh: inactive; sPLA2-III inh: inactive; rCAG binder: inactive; bovine MsrA act: inactive; PG9 binder conf: 13.3; PGV04 Ab binding: 17.0

How did Cc1ccc(-c2nnc(SCC(=O)Nc3ccc(OCc4ccccc4)cc3)n2-c2ccc(Cl)cc2)cc1 do in these assays?
sPLA2-III inh: inactive; rCAG binder: inactive

What do the screens show for `COC1=C[C@H](C(=O)NCCOC(C)=O)[C@H](C)[C@@H](c2ccccc2)CC1=O`?
sPLA2-III inh: inactive; rCAG binder: inactive

What do the screens show for `Cc1sc2ncnc(SCC(=O)NC(=O)c3cccn3C)c2c1C`?
PG9 binder: 53.4; MsrA inh: inactive; sPLA2-III inh: inactive; rCAG binder: inactive; bovine MsrA act: inactive; PG9 binder conf: 55.1; PGV04 Ab binding: 65.9

What do the screens show for `Cc1ccc2cc(C#N)c(NCc3ccccc3)nc2c1`?
PG9 binder: 34.6; MsrA inh: inactive; sPLA2-III inh: inactive; rCAG binder: inactive; bovine MsrA act: inactive; PG9 binder conf: 30.1; PGV04 Ab binding: 55.0

How did Cc1ccc(CNCCNCCO)s1 do in these assays?
PG9 binder: inactive; MsrA inh: inactive; sPLA2-III inh: inactive; rCAG binder: inactive; bovine MsrA act: inactive

How did COC(=O)[C@]12C[C@H](CC(=O)N3CCCCC3)C(=O)N(Cc3ccccc3)C1=C[C@H](C(C)(C)C)O[C@@H]2C do in these assays?
PG9 binder: inactive; MsrA inh: inactive; sPLA2-III inh: inactive; rCAG binder: inactive

How did O=C(Nc1nc2ccccc2n1Cc1ccc(Cl)cc1)c1ccco1 do in these assays?
PG9 binder: inactive; MsrA inh: inactive; sPLA2-III inh: inactive; rCAG binder: inactive; bovine MsrA act: inactive

Results for CC(C)c1ccc(-c2c(C#N)c(N)nc(SCC(=O)N3CCCCC3)c2C#N)cc1 ?
PG9 binder: 42.2; MsrA inh: inactive; sPLA2-III inh: inactive; rCAG binder: inactive; bovine MsrA act: inactive; PG9 binder conf: 69.2; PGV04 Ab binding: 66.1; PG9 bind DR: 6.05; PGV04 DR counter: 3.44; PG126 DR counter: 4

What do the screens show for `O=C(Nc1nc(-c2ccc(F)cc2)cs1)c1ccc(N2C(=O)CCC2=O)cc1`?
PG9 binder: inactive; MsrA inh: inactive; sPLA2-III inh: inactive; rCAG binder: inactive; bovine MsrA act: inactive
